GLD-1 RNA inh – GLD-1/TGE RNA complex disruptors, primary screen, biochemical, fluorescence polarization | Female germline-specific tumor suppressor gld-1 (Caenorhabditis elegans), Q17339 | purified GLD-1 + fluorescein TGE RNA | inhibition, % at 5.96 µM | 320,000 compounds, 0.44% hits;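 active = percent inhibition above a per-plate cutoff, the plate mean of test compounds plus 3 SD, cut at about 30% in these data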;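 also: 0% = DMSO wells with GLD-1 and probe and 100% = wells lacking GLD-1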
MCL1 BIM primary – inhibitors of MCL1 binding to BIM-BH3, primary screen, biochemical, fluorescence polarization | Induced myeloid leukemia cell differentiation protein Mcl-1 (Homo sapiens), Q07820 | GST-MCL1 / FITC-Bim-BH3 fluorescence polarization | inhibition, % at 10.9 µM | 320,000 compounds, 0.68% hits | AID 2057, 2009;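 active = inhibition above the mean inhibition of all tested compounds plus 3 SD, set per campaign, cut at about 40% in these data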;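 also: 0% = DMSO wells and 100% = unlabeled Bim-BH3 peptide control; higher means more loss of mP so more displacement of Bim peptide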
Target sequence (Q07820 whole entry, looked up): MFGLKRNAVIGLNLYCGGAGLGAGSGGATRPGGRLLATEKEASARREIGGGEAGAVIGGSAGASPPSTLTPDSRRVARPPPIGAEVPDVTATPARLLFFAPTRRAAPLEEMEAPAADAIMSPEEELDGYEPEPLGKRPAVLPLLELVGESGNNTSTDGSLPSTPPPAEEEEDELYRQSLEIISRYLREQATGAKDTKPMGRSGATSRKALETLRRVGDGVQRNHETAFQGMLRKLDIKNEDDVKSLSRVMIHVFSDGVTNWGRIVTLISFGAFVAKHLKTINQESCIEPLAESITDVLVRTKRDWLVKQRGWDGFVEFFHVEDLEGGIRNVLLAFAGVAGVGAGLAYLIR
Mcl1-Noxa inh – Mcl-1/Noxa binding inhibitors, primary screen, biochemical, TR-FRET, 1536-well; inhibition, % at 21.7 µM; AID 1022, 2008; 220,000 compounds, 1.5% hits; TR-FRET Mcl-1/Noxa peptide binding, 2 h; Induced myeloid leukemia cell differentiation protein Mcl-1 (Homo sapiens), Q07820;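 active = compounds that cut the protein-peptide binding signal by more than 50% relative to plate controls in a single-dose test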;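 also: His-tagged Mcl-1 with rhodamine Noxa BH3 peptide and terbium anti-His antibody; 0% = Mcl-1 plus Noxa peptide wells and 100% = peptide-only wells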
Bcl-xL primary – inhibitors of human Bcl-xL, primary screen, biochemical, fluorescence polarization, HTS | Bcl-2-like protein 1 (Homo sapiens), Q07817 | GST-Bcl-xL / FITC-Bim BH3 peptide fluorescence polarization | inhibition, % at 10.9 µM | 320,000 compounds, 0.7% hits | AID 2129, 2009;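 active = inhibition above the mean of all tested compounds plus 3 SD, cutoff set per campaign, cut at about 30% in these data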;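 also: 0% = DMSO wells and 100% = unlabeled Bim-BH3 peptide competitor; inhibitors lower millipolarization by displacing the labeled peptide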
Target sequence (Q07817 whole entry, looked up): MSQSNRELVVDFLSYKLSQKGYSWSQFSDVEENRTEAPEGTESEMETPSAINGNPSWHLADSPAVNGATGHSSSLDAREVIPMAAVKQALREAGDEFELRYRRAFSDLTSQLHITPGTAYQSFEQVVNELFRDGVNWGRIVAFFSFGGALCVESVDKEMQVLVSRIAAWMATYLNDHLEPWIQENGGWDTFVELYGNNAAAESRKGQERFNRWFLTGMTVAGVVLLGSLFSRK
Mcl1-Bid inh – Mcl-1/Bid binding inhibitors, primary screen, biochemical, TR-FRET, 1536-well. 220,000 compounds, 0.97% hits. inhibition, % at 21.7 µM. TR-FRET Mcl-1/Bid-Dy647 peptide binding. Induced myeloid leukemia cell differentiation protein Mcl-1 (Homo sapiens), Q07820;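 active = compounds that cut the binding signal by more than half at the single screening dose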;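 also: His-tagged Mcl-1 with europium anti-His antibody binding Bid BH3 peptide; 0% = Mcl-1 plus peptide wells and 100% = peptide-only wells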
Bim-Mcl-1 – inhibitors of Bim peptide binding to Mcl-1, primary screen, biochemical, bead-based flow cytometry, multiplex; Induced myeloid leukemia cell differentiation protein Mcl-1 (Homo sapiens), Q07820; Bim peptide-Mcl-1 binding; inhibition, % at 10 µM; 190,000 compounds, 0.1% hits; AID 1009, 2008; in the data active = inhibition above about 40%;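 also: 0% = no compound tracer wells and 100% = peptide blocker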
BCLXL inh confirm – Bcl-xL inhibitors blocking Bim BH3 binding, confirmation, counter-screen for MCL1 inhibitor project, biochemical, fluorescence polarization; shares compounds with MCL1 BIM primary; GST-Bcl-xL / FITC-Bim BH3 peptide FP binding; inhibition, % at 10.9 µM; 1,700 compounds, 54% hits; AID 2166, 2009;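 active = inhibition above a cutoff equal to the mean inhibition of all tested compounds plus 3 SD, cut at about 30% in these data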;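 also: 0% = DMSO wells and 100% = unlabeled Bim BH3 control peptide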
MCL1 inh confirm – inhibitors of MCL1 binding to BIM-BH3, confirmation, biochemical, fluorescence polarization, triplicate. shares compounds with MCL1 BIM primary. GST-MCL1 / FITC-Bim-BH3 fluorescence polarization. inhibition, % at 10.9 µM. 1,700 compounds, 61% hits. AID 2168, 2009;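 active = inhibition above the average of all tested compounds plus 3 SD, cut at about 40% in these data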;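 also: 0% = DMSO wells and 100% = unlabeled Bim-BH3 control peptide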
Numbers without * were called inactive; · = no result shown; + = active, no number. Shown are actives, neighbours in structure and some others; about 2.3% of the full set was active somewhere.

SMILES	GLD-1 RNA inh	MCL1 BIM primary	Mcl1-Noxa inh	Bcl-xL primary	Mcl1-Bid inh	Bim-Mcl-1	BCLXL inh confirm	MCL1 inh confirm
CCOC(=O)C/C(C)=N/NC(=O)CNc1cccc(Cl)c1C	1	43*	-10	6	-15	0	1	2
CC1(C)CC(=O)c2c(O)cc(OCC(=O)N3CCN(c4ccc(F)cc4)CC3)cc2O1	7	0	·	0	·	·	·	·
COc1ccc(-c2nnn(Cc3ccccc3)n2)cc1OC	6	-6	·	0	·	·	·	·
CCN(CC)c1ccc2cc(-c3nc(-c4ccc(OC)cc4)cs3)c(=O)oc2c1	67*	110*	-1	107*	-19	·	115*	134*
Cc1cc(NS(=O)(=O)c2ccc(NC(=O)c3cc4c(=O)n5ccccc5nc4s3)cc2)nc(C)n1	·	·	15	·	-25	4	·	·
CCOc1ccc(NC(=O)C(C)Oc2ccc(C#N)cc2)cc1S(=O)(=O)N1CCCC1 (stereo unspecified)	2	2	·	4	·	·	·	·
CC(=O)Nc1ccc(NC(=O)CSc2nnc(-c3cccnc3)o2)cc1	5	-1	·	-4	·	·	·	·
CCc1cc2c(=O)n3c(nc2s1)-c1[nH]c2ccc(OC)cc2c1CC3	2	0	10	5	10	-1	·	·
COc1ccc(CCNC(=O)c2c(N)no[n+]2[O-])cc1OC	6	96*	-16	5	-9	0	2	-1
CCOC(=O)c1ccc(NC(=O)CSc2nc(C)cc(=O)[nH]2)cc1	1	41*	85*	14	-4	-1	23	51*
CCOC(=O)c1sc2nc(C(C)C)c3c(c2c1N)CCC3	9	6	4	2	-46	-3	·	·
COc1ccc(NC(=S)NCc2ccc(F)cc2)cc1	0	9	·	2	·	·	·	·
COc1ccccc1NC(=O)CSc1sc2c(O)cc(=O)[nH]c2c1C#N	1	45*	·	18	·	·	16	27
CC1(C)Cc2cccc(OCC(=O)Nc3cc(S(C)(=O)=O)ccc3Cl)c2O1	2	0	·	4	·	·	·	·
CCOc1ccc(-c2nnc(-c3ccccc3)o2)cc1	5	2	1	2	-13	0	·	·
Cc1cnc(C(=O)Nc2cccc3ncccc23)cn1	4	4	·	0	·	·	·	·
Nc1nc(-c2ccco2)c(-c2ccco2)s1	2	25	42	18	-35	-3	·	·
Cc1nc(-n2nnc3ccccc32)c2c3c(sc2n1)CCCC3	2	4	20	0	0	1	·	·
CC(C)(C)CC(=O)Nc1nnc(SCC(=O)NC2CCCCC2)s1	1	3	·	3	·	·	·	·
COCCCn1c(=NC(=O)c2ccccc2)c(C#N)cc2c(=O)n3cccc(C)c3nc21	127*	+	18	181*	-5	·	76*	105*
CN(CC(=O)Nc1ccccc1C(=O)NC1CC1)Cc1ccco1	8	-2	·	-2	·	·	·	·
COc1ccc(C(=O)NC(=S)Nc2cccnc2)cc1[N+](=O)[O-]	1	42*	13	27	-24	-4	22	19
Oc1ccc2nnc3c(Br)cnn3c2c1	144*	+	·	175*	·	·	168*	+
Cn1cc(CCC(=O)NCc2ccc(Cl)cc2)c2ccccc21	-3	53*	·	1	·	·	-1	-6
COc1ccc(CC(=O)n2[nH]c(=O)c3ccccc3c2=O)cc1OC	-1	6	-18	8	-19	·	·	·
SMILES	GLD-1 RNA inh	MCL1 BIM primary	Mcl1-Noxa inh	Bcl-xL primary	Mcl1-Bid inh	Bim-Mcl-1	BCLXL inh confirm	MCL1 inh confirm
CCOC(=O)C1CCCN(C(=O)c2ccc(S(=O)(=O)N3CCCC3)cc2)C1 (stereo unspecified)	5	1	·	4	·	·	·	·
Cc1ccc(N=Nc2c(O)n(CN3CCOCC3)c3ccccc23)cc1	89*	78*	-3	96*	-28	-2	-22	-36
COc1ccc(OCC(O)CNC(=O)c2ccc(Br)cc2)cc1 (stereo unspecified)	4	4	-20	4	2	-2	·	·
O=C(O)CSc1cc(NS(=O)(=O)c2ccc(Br)cc2)c2ccccc2c1O	10	42*	·	21	·	·	35*	79*
O=C(O)CN1C(=O)/C(=C\c2cc([N+](=O)[O-])ccc2OCc2ccccc2Cl)SC1=S	4	51*	·	3	·	·	22	47*
COc1cccc(C(=O)COC(=O)c2cccs2)c1	1	4	·	2	·	·	·	·
O=C(Nc1nnc(C2CC2)s1)c1ccc(Cl)nc1	0	178*	·	1	·	·	-1	0
CN(CC(=O)Nc1cccc(F)c1)C(=O)COc1cccc2c1OC(C)(C)C2	3	-5	·	-3	·	·	·	·
COc1ccc(N2CC(NC(=O)N3CCc4ccccc43)CC2=O)cc1OC (stereo unspecified)	1	1	-13	3	1	-2	·	·
CN(C)Cc1c(O)ccc2cc(-c3nc4ccccc4n3C)c(=O)oc12	22	64*	·	52*	·	·	27	33
Cc1ccc(NC(=S)NNc2ccc([N+](=O)[O-])cc2S(=O)(=O)Nc2ccccc2C(=O)O)cc1C	-1	40*	87*	19	45	-4	22	39
Cn1c2ccccc2c2cc(/C=N/NC(=O)c3cc(O)ccc3O)ccc21	8	57*	·	32*	·	·	62*	93*
CN1C(c2ccccc2)CCOS1(=O)=O (stereo unspecified)	-4	6	·	5	·	·	·	·
